An excerpt weighted towards active compounds, which were near 21% of everything screened.
IL-1B inflam inh: qHTS for Inhibitors of Inflammasome Signaling: IL-1-beta AlphaLISA Primary Screen | activity change, % at 57.5 µM | hit rate 4.7% among 360,000 | THP-1 LPS/ATP IL-1B secretion, AlphaLISA, 16 h; active compounds read low | AID 743279, 2014; in the data active means activity change below about -50%; inconclusive means mostly about -30% to -49%
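THP-1 cells pretreated 1 hr with compounds (up to 57.5 uM final), then stimulated with LPS (250 ng/mL final) plus ATP (1.25 mM final); secreted IL-1B measured by AlphaLISA after 16 hr, decreased signal indicating inhibition.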
DT40 TDP1 CPT: qHTS for Inhibitors of human tyrosyl-DNA phosphodiesterase 1 (TDP1): qHTS in cells in presence of CPT | hit rate 12% among 420,000 | Potency, µM (titrated, usually from 46.2 µM), for inactives: at the highest dose activity change, negative = growth inhibition, hits mostly inhibitors | chicken DT40 Tdp1-/-;hTDP1 cells + 20 nM CPT, ATP luminescence, 48 h; further: potency means the concentration at half of the fitted maximal effect; nearly all actives have a fitted effect of over 55% in size
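Cell growth measured by CellTiter-Glo luminescence after a minimum 48 h, 37 C compound exposure with 20 nM CPT in Tdp1-knockout DT40 cells stably expressing hTDP1, seeded 400/well; qHTS titration format.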
RORgamma inh: qHTS for inhibitors of ROR gamma transcriptional activity. Nuclear receptor ROR-gamma (Mus musculus), P51450. Drosophila S2 Gal4-RORgamma UAS-luciferase reporter, 20 h. Potency, µM (top dose mostly 53.6 µM), for inactives: top-dose activity change, negative = inhibition, hits mostly inhibitors. hit rate 5.4% among 310,000. AID 2551, 2010; further: potency means the concentration at half of the fitted maximal effect; nearly all actives have a fitted effect of over 60% in size
Target sequence (P51450 whole entry, looked up, the tested form may be a part): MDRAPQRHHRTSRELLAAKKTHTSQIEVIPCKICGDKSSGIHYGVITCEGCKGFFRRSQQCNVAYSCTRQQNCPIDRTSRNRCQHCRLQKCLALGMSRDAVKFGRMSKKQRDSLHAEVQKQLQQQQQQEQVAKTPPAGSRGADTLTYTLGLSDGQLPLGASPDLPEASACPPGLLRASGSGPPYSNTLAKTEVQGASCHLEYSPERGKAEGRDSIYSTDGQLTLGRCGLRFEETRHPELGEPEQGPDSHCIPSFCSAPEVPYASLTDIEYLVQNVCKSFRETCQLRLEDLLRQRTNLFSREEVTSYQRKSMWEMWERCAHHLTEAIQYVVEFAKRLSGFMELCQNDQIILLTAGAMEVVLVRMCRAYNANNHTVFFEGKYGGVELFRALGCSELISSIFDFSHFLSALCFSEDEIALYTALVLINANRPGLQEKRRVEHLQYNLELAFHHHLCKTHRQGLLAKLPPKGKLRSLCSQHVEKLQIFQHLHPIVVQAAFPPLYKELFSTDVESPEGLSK
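Read-out: Photinus luciferase luminescence; inhibitors lower reporter signal. Insect Schneider cells with Gal4-ROR gamma fusion under metallothionein promoter, UAS reporter; 700 uM final copper sulfate induction, 20 hr, ambient temperature.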
DT40 TDP1 no CPT: qHTS for Inhibitors of human tyrosyl-DNA phosphodiesterase 1 (TDP1): qHTS in cells in absence of CPT; DT40 Tdp1-/- hTDP1 cells, no CPT, ATP luminescence, 48 h; Potency, µM (highest dose often 46.2 µM), inactives show at the highest dose activity change, negative = growth inhibition, usual class: inhibitors; hit rate 15% among 420,000; further: potency means the concentration at half of the fitted maximal effect; nearly all actives have a fitted effect of over 55% in size
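No-CPT arm: Tdp1-/-;hTDP1 DT40 cells (400/well) plus compounds, incubated ≥48 hr at 37 °C. Readout CellTiter-Glo luminescence.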
ELG1 repair inh: qHTS screen for small molecules that inhibit ELG1-dependent DNA repair in human embryonic kidney (HEK293T) cells expressing luciferase-tagged ELG1. HEK293T ELG1-luciferase reporter, luminescence, 16 h; DNA damage induced by 5-fluorouridine. Potency, µM (titrated, usually from 46.1 µM), for the others: top-dose activity change, negative = inhibition, usual class: inhibitors. hit rate 2.3% among 330,000. AID 504467, 2011; further: potency means the concentration at half of the fitted maximal effect; nearly all actives have a fitted effect of over 55% in size
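Luminescence from the luciferase reporter, measured 30 min after ONE-Glo reagent at room temperature, was the read-out. Beforehand, 2,000 cells per well were exposed for 16 hr at 37 °C to 5-fluorouridine together with compound or vehicle.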
Gal4-VP16 FLuc: VP16 counterscreen qHTS for inhibitors of ROR gamma transcriptional activity; Drosophila S2 Gal4-VP16 UAS-luciferase, luminescence, 20 h; Potency, µM (top dose mostly 53.6 µM), inactives show top-dose activity, negative = inhibition, hits mostly inhibitors; hit rate 3.5% among 310,000; AID 2546, 2010;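 further: Gal4-VP16 expression switched on by copper sulfate through the metallothionein promoter; potency means the concentration at half of the fitted maximal effect; nearly all actives have a fitted effect of over 50% in size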
The depositor's hits bear a star; [ ] = dose if it differs, or a comment. Unless noted, the call rests on the fitted dose curve; in most records, active means well fitted curve in the direction sought with a large enough effect; inconclusive means small, poorly fitted or top-dose-only effect, or another doubt; inactive means no such curve, though single readings can be large; an effect the other way counts as inactive or inconclusive. On the % scale 0 is the no-effect control and ±100 the full control effect.

Oc1c(Cl)cc(Cl)cc1/C=N/c1nc(-c2ccc(Cl)cc2)cs1 was read as IL-1B inflam inh -19.5, DT40 TDP1 CPT 6.6%, RORgamma inh -44.2%, DT40 TDP1 no CPT inconclusive, ELG1 repair inh 29.2% and Gal4-VP16 FLuc 5.3%.
`COC(=O)[C@H](Cc1ccccc1)NC(=O)/C=C/[C@H]1O[C@@H](n2cc(C)c(=O)[nH]c2=O)C[C@@H]1O` gave IL-1B inflam inh 16.9, DT40 TDP1 CPT -0.2% and DT40 TDP1 no CPT -3.5%.
Screening CCOc1ccc(C(C)=O)cc1COc1ccc(C)nc1[N+](=O)[O-] returned IL-1B inflam inh 11.2, DT40 TDP1 CPT inconclusive, RORgamma inh -25.8%, DT40 TDP1 no CPT inconclusive, ELG1 repair inh -16.7% and Gal4-VP16 FLuc -0.7%.
For O=c1c2ccc(Cl)cc2nc(-c2cccc(C(F)(F)F)c2)n1O the results were IL-1B inflam inh 105.3, DT40 TDP1 CPT 4.11µM*, RORgamma inh 7.08µM*, DT40 TDP1 no CPT 3.66µM*, ELG1 repair inh -21.1% and Gal4-VP16 FLuc 3.55µM*.
CCCCN1CCCCC1(C)C(=O)NCc1cccs1 (stereo not drawn) was read as IL-1B inflam inh 5.9, DT40 TDP1 CPT -2.4% and DT40 TDP1 no CPT 3.8%.
`CCc1cccc2c(C(=O)C(NC(C)CC)c3ccccc3)c[nH]c12` (stereo not drawn) gave IL-1B inflam inh -18.0, DT40 TDP1 CPT inconclusive, RORgamma inh 17.9%, DT40 TDP1 no CPT 23.1µM*, ELG1 repair inh 3.4% and Gal4-VP16 FLuc -0.4%.
CC1(C)CC(=O)C=C(c2ccc(-c3cccc4c3sc3ccccc34)cc2)C1=O was read as IL-1B inflam inh -6.3, DT40 TDP1 CPT inconclusive and DT40 TDP1 no CPT 18.4µM*.
Screening O=C(NCCc1ccc(Cl)cc1)c1cc(-c2ccccc2)n[nH]1 returned DT40 TDP1 CPT inconclusive and DT40 TDP1 no CPT -12.5%.
`Cc1ccc(-c2cc(C(=O)N(C)CC(=O)Nc3ccccc3Br)c3ccccc3n2)o1` gave IL-1B inflam inh inconclusive, DT40 TDP1 CPT 16.4µM*, DT40 TDP1 no CPT inconclusive and ELG1 repair inh 5.17µM*.
Screening CC1(c2cc([N+](=O)[O-])cc([N+](=O)[O-])c2)CC(C)(C)N(C(=O)c2ccccc2)c2ccccc21 (stereo not drawn) returned IL-1B inflam inh 0.3, DT40 TDP1 CPT 23.1µM*, RORgamma inh -34.5%, DT40 TDP1 no CPT 16.4µM*, ELG1 repair inh -11.6% and Gal4-VP16 FLuc -0.1%.
For COc1ccc(-c2noc(-c3ccc(NCc4ccc(C)cc4)c([N+](=O)[O-])c3)n2)cc1OC the results were DT40 TDP1 CPT -2.0% and DT40 TDP1 no CPT 2.9%.
`COc1ccc(CCNC(=O)CNC(=O)c2nn(-c3ccc(OC)c(OC)c3)c(=O)c3ccccc23)cc1OC` gave IL-1B inflam inh -6.2, DT40 TDP1 CPT -27.6%, RORgamma inh 38.9%, DT40 TDP1 no CPT 9.2µM*, ELG1 repair inh inconclusive and Gal4-VP16 FLuc 0.3%.
Screening COc1c2c(cc3c1C(c1c(O)c4ccccc4oc1=O)N(C)CC3)OCO2 (stereo not drawn) returned DT40 TDP1 CPT -10.6%[9.04 µM], RORgamma inh 0.9%, DT40 TDP1 no CPT 4.0%[9.04 µM] and Gal4-VP16 FLuc -22.9%.
`NS(=O)(=O)c1ccc(N2CCN(CCOc3ccc(Cl)cc3)CC2)nc1` gave IL-1B inflam inh -10.9, DT40 TDP1 CPT inconclusive, RORgamma inh inconclusive, DT40 TDP1 no CPT 14.6µM*, ELG1 repair inh inconclusive and Gal4-VP16 FLuc inconclusive.
For CCn1c(N2CCN(C(=S)Nc3ccc(OC)cc3)CC2)nc2ccccc21 the results were IL-1B inflam inh -19.9, DT40 TDP1 CPT 14.6µM*, RORgamma inh -8.9%, DT40 TDP1 no CPT 14.6µM*, ELG1 repair inh inconclusive and Gal4-VP16 FLuc 23.0%.

Bioassay records from PubChem.
